This is an account of results in ChEMBL document CHEMBL2218924, “A broad activity screen in support of a chemogenomic map for kinase signalling research and drug discovery” (Biochem J, 2013).

The target of assay [1] is Tyrosine-protein kinase SYK (Homo sapiens) (UniProt P43405). Particulars: at 10 µM.
Assay [2] addresses T1, Mitogen-activated protein kinase kinase kinase 7 (Homo sapiens) (UniProt O43318).
T1 sequence (whole entry): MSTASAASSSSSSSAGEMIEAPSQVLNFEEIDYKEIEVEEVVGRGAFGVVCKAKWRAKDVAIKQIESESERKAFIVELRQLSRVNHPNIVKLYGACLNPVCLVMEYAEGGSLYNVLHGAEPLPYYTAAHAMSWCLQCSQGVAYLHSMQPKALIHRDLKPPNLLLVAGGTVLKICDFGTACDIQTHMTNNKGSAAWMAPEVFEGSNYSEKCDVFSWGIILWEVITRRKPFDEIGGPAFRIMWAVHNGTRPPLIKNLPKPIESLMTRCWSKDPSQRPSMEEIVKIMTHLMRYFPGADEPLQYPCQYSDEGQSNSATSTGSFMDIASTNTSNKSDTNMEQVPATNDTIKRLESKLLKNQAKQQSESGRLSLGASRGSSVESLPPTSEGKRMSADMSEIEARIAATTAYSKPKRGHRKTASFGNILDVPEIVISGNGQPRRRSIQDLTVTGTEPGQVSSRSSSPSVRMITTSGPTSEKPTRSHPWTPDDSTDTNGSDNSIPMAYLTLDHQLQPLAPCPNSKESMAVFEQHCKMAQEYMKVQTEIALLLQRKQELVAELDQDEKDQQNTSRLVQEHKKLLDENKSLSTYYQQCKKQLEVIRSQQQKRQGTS
The conditions noted are these: at 1 µM.

Assay [3] addresses T1, Mitogen-activated protein kinase kinase kinase 7 (Homo sapiens). Particulars: at 10 µM.
Assay [4] has as its target T2, Serine/threonine-protein kinase TAO1 (Homo sapiens) (UniProt Q7L7X3).
T2 sequence (whole entry): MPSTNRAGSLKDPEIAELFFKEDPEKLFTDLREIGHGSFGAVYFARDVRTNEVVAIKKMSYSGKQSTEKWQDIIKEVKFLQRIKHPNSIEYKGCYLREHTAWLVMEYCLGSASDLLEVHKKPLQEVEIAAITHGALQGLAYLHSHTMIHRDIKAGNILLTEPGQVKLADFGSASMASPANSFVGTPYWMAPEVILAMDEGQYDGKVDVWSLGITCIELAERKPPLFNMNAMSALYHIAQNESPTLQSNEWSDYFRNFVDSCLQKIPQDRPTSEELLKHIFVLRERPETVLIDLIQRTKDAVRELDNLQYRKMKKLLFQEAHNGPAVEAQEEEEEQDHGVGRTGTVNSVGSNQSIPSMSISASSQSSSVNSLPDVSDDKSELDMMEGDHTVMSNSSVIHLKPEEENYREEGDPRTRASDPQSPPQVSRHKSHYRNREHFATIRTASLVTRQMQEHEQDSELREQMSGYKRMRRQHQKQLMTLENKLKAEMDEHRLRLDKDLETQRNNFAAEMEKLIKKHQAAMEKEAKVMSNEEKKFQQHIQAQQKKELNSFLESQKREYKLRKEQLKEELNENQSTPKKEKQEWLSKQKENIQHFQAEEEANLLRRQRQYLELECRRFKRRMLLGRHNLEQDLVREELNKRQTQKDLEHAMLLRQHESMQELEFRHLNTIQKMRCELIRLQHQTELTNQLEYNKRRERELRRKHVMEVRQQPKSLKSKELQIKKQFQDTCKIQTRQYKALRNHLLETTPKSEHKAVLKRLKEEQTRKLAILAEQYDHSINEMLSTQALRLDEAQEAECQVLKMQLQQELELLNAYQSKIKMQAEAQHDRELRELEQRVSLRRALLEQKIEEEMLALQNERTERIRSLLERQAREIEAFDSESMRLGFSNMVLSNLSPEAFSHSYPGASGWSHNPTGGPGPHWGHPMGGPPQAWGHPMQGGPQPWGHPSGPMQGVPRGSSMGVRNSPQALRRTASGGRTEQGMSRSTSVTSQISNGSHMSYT
The conditions noted are these: at 1 µM.

The target of assay [5] is T2, Serine/threonine-protein kinase TAO1 (Homo sapiens). The conditions noted are these: at 10 µM.
The target in assay [6] is T3, Serine/threonine-protein kinase TAO2 (Homo sapiens) (UniProt Q9UL54).
T3 sequence (whole entry): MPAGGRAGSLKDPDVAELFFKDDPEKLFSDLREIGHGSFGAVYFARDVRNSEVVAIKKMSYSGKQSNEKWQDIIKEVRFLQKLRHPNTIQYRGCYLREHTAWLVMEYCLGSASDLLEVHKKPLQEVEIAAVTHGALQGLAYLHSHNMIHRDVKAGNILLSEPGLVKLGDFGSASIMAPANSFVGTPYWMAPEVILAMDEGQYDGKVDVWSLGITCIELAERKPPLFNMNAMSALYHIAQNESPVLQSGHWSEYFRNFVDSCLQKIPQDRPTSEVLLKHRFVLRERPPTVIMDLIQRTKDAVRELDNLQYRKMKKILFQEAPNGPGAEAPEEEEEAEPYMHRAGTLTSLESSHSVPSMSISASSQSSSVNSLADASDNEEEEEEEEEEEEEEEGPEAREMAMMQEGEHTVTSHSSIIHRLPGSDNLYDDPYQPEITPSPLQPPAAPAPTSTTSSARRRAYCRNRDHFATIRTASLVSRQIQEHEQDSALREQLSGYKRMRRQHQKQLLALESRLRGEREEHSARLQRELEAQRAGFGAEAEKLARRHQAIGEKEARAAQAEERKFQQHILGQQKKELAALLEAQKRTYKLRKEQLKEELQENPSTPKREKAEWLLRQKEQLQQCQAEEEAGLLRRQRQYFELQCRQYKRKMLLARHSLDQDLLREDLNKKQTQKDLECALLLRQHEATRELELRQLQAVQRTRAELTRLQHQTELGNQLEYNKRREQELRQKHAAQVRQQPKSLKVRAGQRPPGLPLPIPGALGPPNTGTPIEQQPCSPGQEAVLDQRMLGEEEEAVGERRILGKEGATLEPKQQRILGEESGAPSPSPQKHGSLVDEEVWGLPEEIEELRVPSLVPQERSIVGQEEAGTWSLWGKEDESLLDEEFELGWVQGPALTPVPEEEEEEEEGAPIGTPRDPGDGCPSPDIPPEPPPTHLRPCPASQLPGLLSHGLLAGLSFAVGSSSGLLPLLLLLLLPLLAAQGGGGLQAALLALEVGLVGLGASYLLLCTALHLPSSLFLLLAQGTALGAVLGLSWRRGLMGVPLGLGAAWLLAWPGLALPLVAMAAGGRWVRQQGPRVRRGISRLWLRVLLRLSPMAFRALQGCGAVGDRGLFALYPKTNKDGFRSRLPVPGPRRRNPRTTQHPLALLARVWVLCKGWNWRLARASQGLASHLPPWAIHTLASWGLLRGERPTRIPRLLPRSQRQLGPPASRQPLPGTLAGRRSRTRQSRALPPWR
The conditions noted are these: at 1 µM.

Assay [7] concerns the target T3, Serine/threonine-protein kinase TAO2 (Homo sapiens). Particulars: at 10 µM.
The target of assay [8] is T4, Serine/threonine-protein kinase TAO3 (Homo sapiens) (UniProt Q9H2K8).
T4 sequence (whole entry): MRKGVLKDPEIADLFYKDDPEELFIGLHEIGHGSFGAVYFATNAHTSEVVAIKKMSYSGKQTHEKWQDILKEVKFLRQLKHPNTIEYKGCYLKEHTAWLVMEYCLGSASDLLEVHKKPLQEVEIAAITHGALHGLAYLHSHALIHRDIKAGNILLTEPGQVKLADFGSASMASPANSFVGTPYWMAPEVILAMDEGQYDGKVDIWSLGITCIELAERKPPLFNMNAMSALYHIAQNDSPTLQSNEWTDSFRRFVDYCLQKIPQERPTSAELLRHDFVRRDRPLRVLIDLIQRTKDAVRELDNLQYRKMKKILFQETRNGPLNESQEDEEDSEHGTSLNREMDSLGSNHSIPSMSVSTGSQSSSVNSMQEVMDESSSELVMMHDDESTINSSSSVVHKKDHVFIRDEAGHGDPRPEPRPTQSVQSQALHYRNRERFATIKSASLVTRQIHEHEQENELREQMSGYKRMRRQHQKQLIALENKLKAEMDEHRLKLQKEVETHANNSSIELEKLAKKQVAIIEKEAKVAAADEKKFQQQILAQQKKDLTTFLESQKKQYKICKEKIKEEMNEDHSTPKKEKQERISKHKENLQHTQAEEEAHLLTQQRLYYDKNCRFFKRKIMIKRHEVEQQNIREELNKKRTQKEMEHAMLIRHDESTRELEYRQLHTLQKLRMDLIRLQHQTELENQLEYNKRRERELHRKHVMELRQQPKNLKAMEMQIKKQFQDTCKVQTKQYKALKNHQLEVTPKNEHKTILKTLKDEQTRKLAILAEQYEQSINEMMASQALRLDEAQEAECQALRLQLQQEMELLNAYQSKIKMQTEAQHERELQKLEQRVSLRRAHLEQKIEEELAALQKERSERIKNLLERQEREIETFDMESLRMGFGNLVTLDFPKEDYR
Particulars: at 1 µM.

The target of assay [9] is T4, Serine/threonine-protein kinase TAO3 (Homo sapiens). The conditions noted are these: at 10 µM.
Assay [10] concerns the target T5, Serine/threonine-protein kinase TBK1 (Homo sapiens) (UniProt Q9UHD2).
T5 sequence (whole entry): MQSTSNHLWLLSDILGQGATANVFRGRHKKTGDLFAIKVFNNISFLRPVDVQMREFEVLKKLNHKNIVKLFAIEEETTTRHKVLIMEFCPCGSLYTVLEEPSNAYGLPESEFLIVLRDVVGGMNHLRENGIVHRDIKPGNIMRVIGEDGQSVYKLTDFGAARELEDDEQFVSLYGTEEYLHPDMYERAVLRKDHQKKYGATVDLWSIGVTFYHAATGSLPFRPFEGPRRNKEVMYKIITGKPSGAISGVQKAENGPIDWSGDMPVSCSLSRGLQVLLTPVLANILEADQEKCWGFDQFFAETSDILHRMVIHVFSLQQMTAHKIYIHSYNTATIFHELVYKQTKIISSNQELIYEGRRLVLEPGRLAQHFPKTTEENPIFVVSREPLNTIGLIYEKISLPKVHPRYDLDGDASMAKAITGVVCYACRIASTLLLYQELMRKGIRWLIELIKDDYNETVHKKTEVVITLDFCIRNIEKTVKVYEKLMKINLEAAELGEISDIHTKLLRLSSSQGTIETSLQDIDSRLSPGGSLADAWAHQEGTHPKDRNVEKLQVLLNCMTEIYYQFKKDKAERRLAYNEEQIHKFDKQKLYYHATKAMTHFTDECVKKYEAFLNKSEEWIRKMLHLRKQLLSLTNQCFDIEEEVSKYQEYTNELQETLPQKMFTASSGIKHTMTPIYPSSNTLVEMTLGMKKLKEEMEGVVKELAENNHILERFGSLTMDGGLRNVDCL
The conditions noted are these: at 1 µM.

The target in assay [11] is T5, Serine/threonine-protein kinase TBK1 (Homo sapiens). Particulars: at 10 µM.
Assay [12] has as its target T6, TGF-beta receptor type-1 (Homo sapiens) (UniProt P36897).
T6 sequence (whole entry): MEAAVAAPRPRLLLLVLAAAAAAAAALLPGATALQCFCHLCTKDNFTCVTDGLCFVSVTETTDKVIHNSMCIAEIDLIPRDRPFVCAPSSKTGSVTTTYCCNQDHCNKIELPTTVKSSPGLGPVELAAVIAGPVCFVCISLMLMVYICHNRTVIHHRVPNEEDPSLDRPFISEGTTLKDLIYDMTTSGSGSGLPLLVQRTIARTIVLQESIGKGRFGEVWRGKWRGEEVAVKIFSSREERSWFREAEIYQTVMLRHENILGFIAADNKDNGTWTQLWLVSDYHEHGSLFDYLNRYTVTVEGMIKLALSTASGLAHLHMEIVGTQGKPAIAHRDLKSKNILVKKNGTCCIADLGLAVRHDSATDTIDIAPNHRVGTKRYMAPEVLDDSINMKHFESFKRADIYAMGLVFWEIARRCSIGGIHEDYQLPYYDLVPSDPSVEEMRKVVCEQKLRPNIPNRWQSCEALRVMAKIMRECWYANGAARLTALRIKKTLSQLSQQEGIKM
The conditions noted are these: at 1 µM.

The target of assay [13] is T6, TGF-beta receptor type-1 (Homo sapiens). Particulars: at 10 µM.
For assay [14], the target named is Insulin-like growth factor 1 receptor (Homo sapiens) (UniProt P08069). Particulars: at 1 µM.
Chain of Insulin-like growth factor 1 receptor (Homo sapiens) (P08069 31-736 limits assumed): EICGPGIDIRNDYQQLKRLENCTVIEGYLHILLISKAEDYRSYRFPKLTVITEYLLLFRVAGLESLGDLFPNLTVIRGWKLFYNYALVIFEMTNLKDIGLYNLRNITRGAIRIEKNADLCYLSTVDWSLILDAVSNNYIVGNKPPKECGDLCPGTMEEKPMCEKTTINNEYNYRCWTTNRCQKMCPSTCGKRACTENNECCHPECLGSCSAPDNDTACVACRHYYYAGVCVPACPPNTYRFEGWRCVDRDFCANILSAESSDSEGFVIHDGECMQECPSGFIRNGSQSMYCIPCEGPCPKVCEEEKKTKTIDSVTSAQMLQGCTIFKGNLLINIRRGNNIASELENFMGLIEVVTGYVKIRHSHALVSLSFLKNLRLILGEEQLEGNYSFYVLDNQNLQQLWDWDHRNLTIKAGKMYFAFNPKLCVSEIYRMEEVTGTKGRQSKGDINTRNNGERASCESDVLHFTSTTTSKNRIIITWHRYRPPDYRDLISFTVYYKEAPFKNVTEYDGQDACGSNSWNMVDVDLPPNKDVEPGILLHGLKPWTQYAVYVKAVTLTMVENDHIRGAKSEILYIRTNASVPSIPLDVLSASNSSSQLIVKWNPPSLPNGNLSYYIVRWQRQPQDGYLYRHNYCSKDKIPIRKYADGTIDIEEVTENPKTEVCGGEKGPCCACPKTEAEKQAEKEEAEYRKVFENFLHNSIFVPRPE
Chain of Insulin-like growth factor 1 receptor (Homo sapiens) (P08069 741-1367 limits assumed): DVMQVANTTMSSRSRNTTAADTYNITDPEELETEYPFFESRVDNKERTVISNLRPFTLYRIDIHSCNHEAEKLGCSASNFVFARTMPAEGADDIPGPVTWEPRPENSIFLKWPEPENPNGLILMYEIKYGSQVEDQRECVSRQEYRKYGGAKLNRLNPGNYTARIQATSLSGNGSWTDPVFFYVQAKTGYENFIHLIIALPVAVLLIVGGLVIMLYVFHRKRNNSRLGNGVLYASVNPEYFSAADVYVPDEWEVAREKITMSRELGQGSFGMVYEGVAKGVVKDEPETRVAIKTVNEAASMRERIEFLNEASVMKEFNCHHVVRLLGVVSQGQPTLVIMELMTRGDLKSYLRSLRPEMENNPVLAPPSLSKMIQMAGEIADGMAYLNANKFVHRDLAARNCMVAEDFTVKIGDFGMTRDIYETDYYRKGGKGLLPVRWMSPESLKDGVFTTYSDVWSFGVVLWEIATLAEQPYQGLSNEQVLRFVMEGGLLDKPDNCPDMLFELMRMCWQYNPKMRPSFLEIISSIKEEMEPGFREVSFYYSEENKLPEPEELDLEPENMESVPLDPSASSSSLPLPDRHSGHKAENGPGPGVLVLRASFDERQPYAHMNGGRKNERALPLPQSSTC
Assay [15] concerns the target T7, Inhibitor of nuclear factor kappa-B kinase subunit beta (Homo sapiens) (UniProt O14920).
T7 sequence (whole entry): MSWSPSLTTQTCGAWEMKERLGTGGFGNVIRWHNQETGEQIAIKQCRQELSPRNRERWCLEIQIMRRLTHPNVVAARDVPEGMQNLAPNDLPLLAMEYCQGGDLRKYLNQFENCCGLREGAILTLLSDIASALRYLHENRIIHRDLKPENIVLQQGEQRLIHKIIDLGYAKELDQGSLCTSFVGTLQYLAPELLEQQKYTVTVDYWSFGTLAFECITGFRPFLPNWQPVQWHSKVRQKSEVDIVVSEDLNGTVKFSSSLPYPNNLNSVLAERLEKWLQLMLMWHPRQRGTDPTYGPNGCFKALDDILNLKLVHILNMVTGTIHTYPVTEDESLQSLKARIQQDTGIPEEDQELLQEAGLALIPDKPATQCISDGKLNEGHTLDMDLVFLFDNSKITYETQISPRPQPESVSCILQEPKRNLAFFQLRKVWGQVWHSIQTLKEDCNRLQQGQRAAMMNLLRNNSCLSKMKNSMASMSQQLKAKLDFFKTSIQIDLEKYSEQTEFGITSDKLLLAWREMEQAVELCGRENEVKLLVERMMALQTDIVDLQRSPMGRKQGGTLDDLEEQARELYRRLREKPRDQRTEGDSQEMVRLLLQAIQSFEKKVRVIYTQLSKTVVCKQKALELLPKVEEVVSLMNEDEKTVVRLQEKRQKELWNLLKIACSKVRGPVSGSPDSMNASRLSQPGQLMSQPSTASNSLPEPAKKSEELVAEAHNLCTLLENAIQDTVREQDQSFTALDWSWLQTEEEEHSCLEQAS
Particulars: at 1 µM.

Assay [16] deals with T7, Inhibitor of nuclear factor kappa-B kinase subunit beta (Homo sapiens). Particulars: at 10 µM.
In assay [17] the target is Insulin receptor (Homo sapiens) (UniProt P06213). Particulars: at 1 µM.
Chain of Insulin receptor (Homo sapiens) (P06213 28-758 limits assumed): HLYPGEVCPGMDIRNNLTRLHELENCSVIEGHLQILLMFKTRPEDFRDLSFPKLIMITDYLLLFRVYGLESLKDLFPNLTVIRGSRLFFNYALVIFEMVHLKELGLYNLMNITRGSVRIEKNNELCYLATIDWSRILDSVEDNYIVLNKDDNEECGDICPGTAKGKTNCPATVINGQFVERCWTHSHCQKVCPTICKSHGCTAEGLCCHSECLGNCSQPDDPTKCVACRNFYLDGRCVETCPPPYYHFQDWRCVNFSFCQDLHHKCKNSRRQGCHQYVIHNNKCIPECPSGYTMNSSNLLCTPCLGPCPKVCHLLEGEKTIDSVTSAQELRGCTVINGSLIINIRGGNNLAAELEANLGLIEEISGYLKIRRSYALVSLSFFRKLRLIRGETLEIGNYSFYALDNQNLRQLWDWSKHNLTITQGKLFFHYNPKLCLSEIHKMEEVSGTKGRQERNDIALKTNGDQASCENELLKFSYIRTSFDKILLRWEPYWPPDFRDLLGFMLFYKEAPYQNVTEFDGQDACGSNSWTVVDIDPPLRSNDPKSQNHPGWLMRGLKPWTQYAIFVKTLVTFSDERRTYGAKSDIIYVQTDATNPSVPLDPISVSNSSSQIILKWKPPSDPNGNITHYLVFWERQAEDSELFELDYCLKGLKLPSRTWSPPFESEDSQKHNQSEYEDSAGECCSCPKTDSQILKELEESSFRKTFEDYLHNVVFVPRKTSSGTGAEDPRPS
Chain of Insulin receptor (Homo sapiens) (P06213 763-1382 limits assumed): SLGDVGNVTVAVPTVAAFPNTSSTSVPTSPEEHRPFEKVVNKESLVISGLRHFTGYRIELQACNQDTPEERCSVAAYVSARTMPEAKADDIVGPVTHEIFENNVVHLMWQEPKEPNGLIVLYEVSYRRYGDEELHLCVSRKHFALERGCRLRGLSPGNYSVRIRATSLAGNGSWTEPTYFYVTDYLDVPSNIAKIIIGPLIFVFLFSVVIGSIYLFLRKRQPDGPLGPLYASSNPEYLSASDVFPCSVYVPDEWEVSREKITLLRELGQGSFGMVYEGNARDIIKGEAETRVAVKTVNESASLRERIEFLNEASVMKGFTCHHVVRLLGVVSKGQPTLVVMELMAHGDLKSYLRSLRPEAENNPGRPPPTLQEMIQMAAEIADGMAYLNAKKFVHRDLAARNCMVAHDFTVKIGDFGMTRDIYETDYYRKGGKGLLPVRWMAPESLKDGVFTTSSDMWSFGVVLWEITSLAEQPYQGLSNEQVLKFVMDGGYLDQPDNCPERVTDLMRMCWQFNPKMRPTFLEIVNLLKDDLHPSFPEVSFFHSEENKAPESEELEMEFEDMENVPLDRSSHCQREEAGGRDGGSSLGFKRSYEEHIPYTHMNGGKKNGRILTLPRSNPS

As to `CN(C)S(=O)(=O)c1ccc2c(c1)/C(=C/c1cc3c([nH]1)CCCC3)C(=O)N2`, the residual activity in assay [1] came out at 96%; in assay [2], 100%; in [3] it was 92%; in assay [4], 37%; in assay [5], 56%; in assay [6], 93%. Moreover, the residual activity is 87% in assay [7]; 89% in assay [8]; 73% in [9]; 74% in assay [10]; 60% in assay [11]; 88% in assay [12]. Further, the residual activity came out at 91% in assay [13]; 93% in assay [14]; 100% in [15]; 63% in assay [16]; 93% in assay [17].
